# Reference: PubChem BioAssay (NCATS)
# Results filed as inconclusive are left out. Where a call stands in place of a potency, no number is given. Calls of active or inactive are those of the source. The call rests on the fitted dose curve; in most records, active means well fitted curve in the direction sought with a large enough effect; inconclusive means small, poorly fitted or top-dose-only effect, or another doubt; inactive means no such curve, though single readings can be large; an effect the other way counts as inactive or inconclusive. Where a SMILES comes first, the peptide text is derived from it. [ ]: non-standard residue; d: D form. pGlu = O=C1CC[C@@H](C(=O)O)N1; Thz = O=C(O)[C@@H]1CSCN1
# Columns and labels:
# [1] = molecular target: Cytochrome P450 3A4 (Homo sapiens) (UniProt P08684); assay: qHTS for inhibitors of CYP3A4 against the NCATS DSHEA and TCM libraries (AID 1919971);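 further: inhibition lowers luminescence from luciferin made by CYP3A4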
# Sequence of Cytochrome P450 3A4 (Homo sapiens) (P08684 whole entry, looked up): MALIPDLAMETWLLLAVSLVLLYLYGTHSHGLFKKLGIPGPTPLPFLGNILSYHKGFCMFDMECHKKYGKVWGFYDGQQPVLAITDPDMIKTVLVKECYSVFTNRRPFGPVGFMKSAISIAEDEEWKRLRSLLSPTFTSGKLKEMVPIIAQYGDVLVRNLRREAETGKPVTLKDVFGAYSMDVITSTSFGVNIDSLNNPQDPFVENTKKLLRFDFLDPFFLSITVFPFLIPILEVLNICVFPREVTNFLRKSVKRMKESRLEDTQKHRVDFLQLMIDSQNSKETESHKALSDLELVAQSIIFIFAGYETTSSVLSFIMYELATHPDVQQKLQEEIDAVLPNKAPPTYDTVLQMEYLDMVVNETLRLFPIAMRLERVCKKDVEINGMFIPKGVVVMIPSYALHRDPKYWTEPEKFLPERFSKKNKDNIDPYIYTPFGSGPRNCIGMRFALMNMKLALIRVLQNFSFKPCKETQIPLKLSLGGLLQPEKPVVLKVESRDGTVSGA
# Text: Assay Development and Screening Technology Laboratory (ADST)
# National Center for Advancing Translational Sciences (NCATS), Rockville, MD
# National Institute of Health (NIH), Bethesda, Maryland
# Dietary Supplements and Natural Products have minor oversight of their safety and efficacy. We assembled a collection of Dietary Supplements and Natural Products (DSNP) as well as Traditional Chinese Medicinal (TCM) Plant extracts, which were screened against an in vitro panel of assays, including a liver cytochrome p450 enzyme panel, CAR/PXR signaling pathways, and P-gp transporter assays, to assess their activity. This pipeline facilitated the interrogation of Natural Product-Drug Interaction (NaPDI) through prominent metabolizing pathways. In addition, we compared the activity profiles of the DSNP/TCM substances with those of an approved drug collection. Many of the approved drugs have well-annotated mechanisms of action (MOA) while the MOAs for most of the DSNP and TCM samples remain unknown. […] Overall, we highlight four significant bioactivity profiles (measured by p-values) as examples of this prediction. […] To profile potential P-gp activity, a differential cell viability was measured against two cell lines: a parental KB-3-1 human cervical adenocarcinoma cell line and the drug-resistant subline KB-8-5-11 that overexpresses P-gp. […]
# 9; Read; Luminescence; ViewLux plate reader. […]
# [2] = molecular target: Cytochrome P450 2D6 (Homo sapiens) (UniProt P10635); assay: qHTS for inhibitors of CYP2D6 against the NCATS DSHEA and TCM libraries (AID 1919972)
# Sequence of Cytochrome P450 2D6 (Homo sapiens) (P10635 whole entry, looked up): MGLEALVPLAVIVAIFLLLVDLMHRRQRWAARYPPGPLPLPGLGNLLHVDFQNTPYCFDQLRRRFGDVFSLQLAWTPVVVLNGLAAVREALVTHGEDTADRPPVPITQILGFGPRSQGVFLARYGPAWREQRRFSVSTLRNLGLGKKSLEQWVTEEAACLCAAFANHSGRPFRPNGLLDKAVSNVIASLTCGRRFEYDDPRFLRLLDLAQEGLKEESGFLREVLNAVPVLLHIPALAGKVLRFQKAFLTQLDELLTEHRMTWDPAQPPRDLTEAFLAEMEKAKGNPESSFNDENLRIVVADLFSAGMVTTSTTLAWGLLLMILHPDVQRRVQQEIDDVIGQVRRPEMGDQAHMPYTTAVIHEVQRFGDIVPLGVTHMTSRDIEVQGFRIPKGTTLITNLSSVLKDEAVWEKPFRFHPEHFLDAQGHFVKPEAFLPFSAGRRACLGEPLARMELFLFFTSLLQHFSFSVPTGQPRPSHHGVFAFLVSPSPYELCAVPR
# How it was run: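 qHTS, concentration–response format with most substances from 19.5 nM. CYP2D6 + pro-luciferin substrate, 15 min with compound, then 1x NADPH regen, 30–45 min RT dark. Glo detection 30 min, luminescence. Quinidine control.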
# [3] = molecular target: Cytochrome P450 2C19 (Homo sapiens) (UniProt P33261); assay: qHTS for inhibitors of CYP2C19 against the NCATS DSHEA and TCM libraries (AID 1919974); details: CYP2C19 enzyme inhibition, luminescence qHTS;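 further: luminescence from luciferin released by CYP2C19 oxidation of a pro-luciferin substrate; potency means the concentration at half of the fitted maximal effect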
# Sequence of Cytochrome P450 2C19 (Homo sapiens) (P33261 whole entry, looked up, canonical isoform): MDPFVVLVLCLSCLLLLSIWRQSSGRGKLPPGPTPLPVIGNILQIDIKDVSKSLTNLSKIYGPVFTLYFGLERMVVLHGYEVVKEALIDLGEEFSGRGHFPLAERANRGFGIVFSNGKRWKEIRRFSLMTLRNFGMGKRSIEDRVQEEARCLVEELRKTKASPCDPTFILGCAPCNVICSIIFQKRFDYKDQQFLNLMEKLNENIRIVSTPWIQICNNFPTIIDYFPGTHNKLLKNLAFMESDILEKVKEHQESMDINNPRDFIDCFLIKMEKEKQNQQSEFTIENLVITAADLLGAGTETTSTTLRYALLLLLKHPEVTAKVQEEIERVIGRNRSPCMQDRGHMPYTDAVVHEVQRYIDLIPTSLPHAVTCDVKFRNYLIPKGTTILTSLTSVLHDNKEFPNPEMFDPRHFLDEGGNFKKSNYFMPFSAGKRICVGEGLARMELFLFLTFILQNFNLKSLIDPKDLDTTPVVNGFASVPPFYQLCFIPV
# How it was run: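 Isoform-specific enzyme and substrate levels; enzyme-free wells as background. Reaction: 1x NADPH regenerating system, 30-45 min, room temperature, shielded from light; luminescent detection reagent added, 30 min.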
# [4] = KB-3-1 P-gp reporter qHTS against the NCATS DSHEA and TCM libraries (AID 1919975)
# How it was run: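 CellTiter-Glo luminescence viability readout; KB-3-1 parental cells, 500/well, attached ~4 h, then compound for ~72 h, 37C, 5% CO2. Bortezomib intraplate control.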
# [5] = molecular target: Glutathione peroxidase 1 (Homo sapiens) (UniProt P07203); assay: Primary qHTS Assay for Inhibitors of Recombinant Selenoprotein Glutathione Peroxidase 1 (GPX1) (AID 1845191); further: nearly all actives have a fitted effect of over 65% in size
# Sequence of Glutathione peroxidase 1 (Homo sapiens) (P07203 whole entry, looked up): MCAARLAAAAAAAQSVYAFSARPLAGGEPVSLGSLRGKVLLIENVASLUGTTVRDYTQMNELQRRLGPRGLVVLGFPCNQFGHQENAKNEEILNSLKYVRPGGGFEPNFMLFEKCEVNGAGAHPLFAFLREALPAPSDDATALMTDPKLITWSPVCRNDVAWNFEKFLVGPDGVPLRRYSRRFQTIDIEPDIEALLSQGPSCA
# How it was run: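 NADPH consumption tracked by fluorescence at 340/450 nm between t=0 and t=15 min, room temperature. Final mix: 10 nM GPX1, 100 nM glutathione reductase, 1 mM GSH, 0.5 mM NADPH, 0.5 mM cumene hydroperoxide, 0.01% BSA; 30 min compound–enzyme preincubation.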
# [6] = molecular target: Phospholipid hydroperoxide glutathione peroxidase GPX4 (Homo sapiens) (UniProt P36969); assay: Primary qHTS Assay for Inhibitors of Recombinant Selenoprotein Glutathione Peroxidase 4 (GPX4) (AID 1845192); further: nearly all actives have a fitted effect of over 65% in size
# Sequence of Phospholipid hydroperoxide glutathione peroxidase GPX4 (Homo sapiens) (P36969 whole entry, looked up): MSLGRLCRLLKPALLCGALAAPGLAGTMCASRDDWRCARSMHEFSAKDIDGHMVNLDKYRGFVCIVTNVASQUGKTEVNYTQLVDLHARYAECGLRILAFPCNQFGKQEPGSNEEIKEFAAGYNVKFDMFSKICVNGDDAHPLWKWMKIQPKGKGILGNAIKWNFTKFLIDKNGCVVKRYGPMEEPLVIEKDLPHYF
# How it was run: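 NADPH consumption followed by fluorescence at 340/450 nm, t=0 and after 15 min at room temperature. Reaction started with cumene hydroperoxide (0.5 mM final) after 30 min compound–GPX4 preincubation; final 200 nM GPX4, 100 nM GR, 1 mM GSH, 0.5 mM NADPH.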
# [7] = molecular target: Luciferin 4-monooxygenase (Photinus pyralis) (UniProt P08659); assay: Primary firefly luciferase (FLuc) qHTS assay for identification of artifact compounds. (AID 1845220); further: nearly all actives have a fitted effect of over 60% in size
# How it was run: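 Compounds sat 15 min at room temperature with 10 uM luciferin and 10 uM ATP (pH 7.6 Tris acetate). Firefly luciferase (10 nM final) was then added, and luminescence was read 5 min later. Data normalized to no-enzyme and DMSO controls were Hill-fitted.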
# [8] = Primary fluorescence-based thiol-reactive (MSTI) qHTS assay for identification of artifact compounds. (AID 1845221);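 further: series mostly up to about 54 µM; thiol-reactive compounds lower the probe fluorescence signal; nearly all actives have a fitted effect of over 65% in size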
# How it was run: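 First, 4 uM MSTI in 2% DMSO/PBS pH 7.4 was dispensed; next, compounds were added; then plates sat 1 h at room temperature without light. Finally, emission at 598 nm was recorded.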
# [9] = tested on: Nanoluciferase (engineered Oplophorus gracilirostris luciferase); assay: Primary Nanoluciferase (NLuc) qHTS assay for identification of artifact compounds. (AID 1845222); further: series mostly up to about 54 µM
# How it was run: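 Luminescence from secreted NLuc (filtered, 1:55-diluted S16 cell medium) read 5 min after Nano-Glo substrate; compounds preincubated 15 min, RT. Hill fits of inhibition normalized to DMSO and no-enzyme.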
# [10] = Primary redox qHTS assay for identification of artifact compounds. (AID 1845223)
# How it was run: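 Redox-cycling detection via DTT (250 uM final) oxidation coupled to Amplex Red (25 uM)/HRP (250 mU/mL) in HBSS. 15 min preincubation plus 30 min after DTT, room temperature. Ex/Em 525/598 nm; 4-parameter Hill fit against DMSO and 10 uM DA3003.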
structure (smiles),measurement,setting,value
C[S+](CC[C@H](N)C(=O)O)C[C@H]1O[C@@H](n2cnc3c(N)ncnc32)[C@H](O)[C@@H]1O (stereo partly drawn),outcome,[1],inactive
same,outcome,[2],inactive
same,Potency,[3],3.98 µM (active)
same,outcome,[4],inactive
O=C(Nc1ccc2c(c1)CCN(Cc1ncn[nH]1)C2)c1ccccc1-c1ccc(C(F)(F)F)cc1,Potency,[5],inactive
same,Potency,[6],inactive
same,Potency,[7],inactive
same,outcome,[8],inactive
same,Potency,[9],inactive
same,outcome,[10],inactive
CCCCN(CC)c1nc(C)nc2c1c(C)cn2-c1c(C)cc(C)cc1C,Potency,[5],inactive
same,Potency,[6],inactive
same,Potency,[7],inactive
same,outcome,[8],inactive
same,Potency,[9],inactive
same,outcome,[10],inactive
COC(=O)[C@H]1[C@H]2C[C@@H]3c4[nH]c5cc(OC)ccc5c4CCN3C[C@H]2C[C@@H](OC(=O)/C=C/c2cc(OC)c(OC)c(OC)c2)[C@@H]1OC,Potency,[5],inactive
same,Potency,[7],inactive
same,Potency,[9],inactive
CS(=O)(=O)c1ccc(-n2nc(C(F)(F)F)cc2-c2ccc(F)cc2)cc1,Potency,[5],inactive
same,Potency,[6],inactive
same,Potency,[7],inactive
same,outcome,[8],inactive
same,Potency,[9],inactive
same,outcome,[10],inactive
COC(=O)C1=C(C)NC(C)=C(C(=O)OCC(C)=O)C1c1ccccc1[N+](=O)[O-] (stereo not drawn),Potency,[6],inactive
CC1(C)[C@@H](O)CC[C@]2(C)[C@H]3C(=O)C=C4[C@@H]5C[C@@](C)(C(=O)O)CC[C@]5(C)CC[C@@]4(C)[C@]3(C)CC[C@@H]12,Potency,[5],inactive
same,Potency,[7],inactive
same,outcome,[8],inactive
same,Potency,[9],inactive
same,outcome,[10],inactive
Cc1ccc2c(n1)Oc1ccc(C(C)C(=O)OCC(=O)N(C)C)cc1C2 (stereo not drawn),Potency,[5],inactive
same,outcome,[8],inactive
same,Potency,[9],inactive
same,outcome,[10],inactive
COc1cc(CNC(=O)CCCC/C=C/C(C)C)ccc1O,Potency,[5],inactive
same,Potency,[6],inactive
same,Potency,[7],inactive
same,outcome,[8],inactive
same,Potency,[9],inactive
same,outcome,[10],inactive
Cc1onc(-c2c(F)cccc2Cl)c1C(=O)N[C@@H]1C(=O)N2[C@@H]1SC(C)(C)[C@@H]2C(=O)O,Potency,[5],inactive
same,Potency,[7],inactive
same,outcome,[8],inactive
same,Potency,[9],inactive
Cc1cc(O)c2ccccc2c1O,Potency,[6],inactive
CC(=O)c1ccc(OCC(=O)N2CCCCC2)cc1,Potency,[5],inactive
same,Potency,[6],inactive
same,Potency,[7],inactive
same,outcome,[8],inactive
same,Potency,[9],inactive
same,outcome,[10],inactive
O=C1CC[C@@H](C(=O)N2CSC[C@H]2C(=O)O)N1 ([pGlu]-[Thz]-OH),Potency,[5],inactive
same,Potency,[6],inactive
same,Potency,[7],inactive
same,outcome,[8],inactive
same,Potency,[9],inactive
same,outcome,[10],inactive
